Measurements as given in PubChem BioAssay (NCI).
The panel holds about 83,000 compounds, 20% with a hit somewhere; the sample as a whole holds those more often.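 48-hour exposure, single concentration, 96-well plates; percent growth endpoint where 0 means no net growth. Active: below 10.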 Active and inactive are the calls of the source.

Each compound was assayed on NCI-H460 lung (assay: NCI-60 one-dose screen, 48 h (100 = growth as untreated, 0 = no growth, -100 = all killed)). Conditions: 10 µM unless noted.
Protocol: Growth inhibition of the NCI-H460 human Non-Small Cell Lung tumor cell line is measured as a screen for anti-cancer activity. Cells are grown in 96 well plates and exposed to the test compound for 48 hours. Compounds are tested at a single concentration, which is 10^-5 M for most compounds. The reported endpoint is percent growth (GI% or GIPRCNT), where numbers from 0 - 100% represent growth inhibition, and numbers from -100% - 0 represent cell death. For example, a value of 40 represents 60% growth inhibition. A value of 0 means no net growth occurred over the course of the experiment. A value of -40 indicates 40% of cells at the beginning of the experiment died by the end of the experiment. A value of -100 means all cells are dead at the end of the experiment.
NCI-60 Human Tumor Cell Lines Screen was performed using the standard one-dose NCI protocol, which is described in more detail at https://dtp.cancer.gov/discovery_development/nci-60/default.htm.
Compounds with GIPRCNT values below 10 were considered active. Activity score was based on GIPRCNT using the following formula: […]
Score is 0 for GIPRCNT values of 100 or above, 50 for GIPRCNT values of 0, and 100 for GIPRCNT values of -100.
In the case of `C[C@@H](C(=O)O)c1ccc2c3cc(Cl)ccc3n(Cc3cc(=O)oc4ccc(Cl)cc34)c2c1`, the growth is reported as 111% (inactive). For `COc1cccc(-c2nn(-c3ccccc3)cc2-c2ccnc(NCCNS(=O)(=O)c3ccccc3)c2)c1`, the growth was 28.6% (inactive). For `OCC(CO)(CCl)CCl`, the growth was 106% (inactive). With `COc1cnc2c(c1)C(=O)c1c-2n(CCCNC2=NCCS2)c(=O)c2cc([N+](=O)[O-])ccc12` the growth was -81.9% (active). `c1ccc(-c2nc(Nc3ccc(-c4nc5ccccc5[nH]4)cc3)nc(N3CCOCC3)n2)cc1` was tested, and the growth was -67.3% (active). With `CCCCC[C@H]1C/C=C2/C(=O)C=C[C@@H]2C/C=C\CCCC(=O)O[C@@H](CCCCC)C/C=C2/C(=O)C=C[C@@H]2C/C=C\CCCC(=O)O1` the growth was -54.7% (active). In the case of `Cc1ccsc1-c1ccc2c(c1)COC2(CCCN(C)C)c1ccc(F)cc1` (stereo not given), the growth is reported as 10.3% (inactive). For `COC(=O)C(Cc1ccccc1)n1cc(COc2nc(Cl)nc(Nc3ccc(Cl)cc3)n2)nn1` (stereo not given), the growth was 101% (inactive). In the case of `Cc1oc(-c2ccccc2Cl)cc1C(=O)Nc1ccc(S(N)(=O)=O)cc1`, the growth is reported as 107% (inactive). With `COc1ccc(NC(=O)c2ccoc2COc2ccccc2)cc1` the growth was 106% (inactive). With `O=C(N/N=C/c1ccccc1SSc1ccccc1/C=N/NC(=O)c1ccccc1)c1ccccc1` the growth was 10% (active). For `COc1ccc(NC(=S)N/N=C/c2ccccc2SSCCC(=O)OC[C@H]2O[C@H](O)[C@H](O)[C@@H](O)[C@@H]2O)cc1`, the growth was 26.6% (inactive). `Cc1cc(N2CCCCC2)nc(N(CCNc2ccnc3cc(Cl)ccc23)Cc2ccco2)n1` was tested, and the growth was 8.11% (active). In the case of `C=C(C)[C@@H]1CC[C@]2(C)[C@H](CC=C3[C@@H]4CC(C)(C)CC[C@]4(C(=O)OC)CC[C@]32C)[C@@]1(C)CC/C(N)=N/O`, the growth is reported as 74.9% (inactive). With `C=C1C(=O)O[C@H]2[C@H]1CC/C(COC(=O)N[C@H](Cc1c[nH]c3ccccc13)C(=O)OC)=C\CC[C@@]1(C)O[C@@H]21` the growth was 64% (inactive). In the case of `C#CCn1c(C)cc(C)c(C#N)c1=O`, the growth is reported as 107% (inactive). `Cc1ccc(N(CC(=O)Nc2ccc(S(=O)(=O)NC3CCN(C)CC3)cc2)S(=O)(=O)c2ccc(Cl)cc2)cc1` was tested, and the growth was 8.12% (active). With `Cn1cc(-c2nc(-c3c[nH]c4ncccc34)cs2)c2cc(Br)ccc21` the growth was 81.7% (inactive). `CCCC1CCCCN1C(=O)OCC(C)C` (stereo not given) was tested, and the growth was 107% (inactive). With `Nc1c(C(=O)Nc2cccc(Br)c2)sc2nc3c(cc12)C(=O)CCC3` the growth was 4.31% (active). In the case of `CCSc1sc(-c2ccc(C)cc2)nc1[P+](c1ccccc1)(c1ccccc1)c1ccccc1`, the growth is reported as -40.5% (active). With `COc1cc2c(cc1OC)C(=O)/C(=C/c1cc(-c3ccc4c(c3)OCO4)n[nH]1)C2` the growth was -82.2% (active). For `COc1cc(/C=N/NC(=S)NNC(=S)NC2CCCCC2)cc(OC)c1OC`, the growth was 97.1% (inactive). In the case of `CCOC(=O)N1CCN(CCCCOc2ccc(C(C)(C)CC)cc2)CC1`, the growth is reported as 105% (inactive). For `C=C(C)[C@@H]1CC[C@]2(C)[C@H](CC=C3[C@@H]4CC(C)(C)CC[C@]4(C=O)CC[C@]32C)[C@@]1(C)CCCN`, the growth was 86.3% (inactive). With `Cc1ccc(/C=C(\C#N)c2cc3ccccc3n2C)cc1` the growth was 11% (inactive). `N=C(N)c1ccc(S(N)(=O)=O)cc1` was tested, and the growth was 113% (inactive). For `C#Cc1cc2c(N)c(C(=O)c3cc(OC)c(OC)c(OC)c3)[nH]c2cc1OC`, the growth was 15.6% (inactive). `Cn1cc(-c2csc(-c3cn(CCN)c4ccc(F)cc34)n2)c2cccnc21` was tested, and the growth was 23.4% (inactive). For `O=c1c2sc3ncc(Br)cc3c2ncn1-c1cccc(Cl)c1`, the growth was 24.9% (inactive). For `O=C1c2cccc3cccc(c23)C(=O)N1CC#Cc1ccc2c3c(cccc13)C(=O)N(CCO)C2=O`, the growth was 95.8% (inactive). With `Cc1cc(Nc2ccc(F)cc2)nc(N2CCN(c3ccnc4cc(Cl)ccc34)CC2)n1` the growth was 11.6% (inactive). `Cc1cc(N2CCCCC2)nc(N(CCCNc2ccnc3cc(Cl)ccc23)Cc2ccco2)n1` was tested, and the growth was 10.7% (inactive). For `COc1ccc(-c2cc(=O)oc3ccc(Cl)cc23)cc1F`, the growth was 7.67% (active). For `CCC(CC)C(=O)OC(C)COc1ccc(C(C)(C)C)cc1` (stereo not given), the growth was 106% (inactive). For `CCOC(=O)c1ccc2c(c1)[n+](=O)c(C(=O)C1CCCS1)c(C(F)(F)F)n2[O-]` (stereo not given), the growth was -73.7% (active). `CCC(c1ccc(OC)cc1)C(CC)c1ccc(O)c(CN2CCCCC2)c1` (stereo not given) was tested, and the growth was 77.1% (inactive). In the case of `COC(=O)[C@]12CC[C@@H](C)[C@H](C)[C@@H]1C1=CC(=O)[C@@H]3[C@@]4(C)C[C@@H](O)[C@H](O)[C@@]5(C)COC(=C45)C[C@@]3(C)[C@]1(C)CC2`, the growth is reported as 34.6% (inactive). `C=C1C(=O)O[C@H]2[C@H]1CC/C(COC(=O)NCc1cc3ccccc3[nH]1)=C\CC[C@@]1(C)O[C@@H]21` was tested, and the growth was 55.3% (inactive). In the case of `C[C@@H]1CCCCCCCCC[C@H](O)C(=O)C[C@@H](SC[C@@H](O)C(=O)O)C(=O)O1`, the growth is reported as 108% (inactive).
